Values joined by “and” are separate entries in the source; they are usually repeats but may differ in a detail not shown here. Equal values may be shown once. About 79,000 compounds went through this panel and 15% of them were active in at least one assay; those are over-represented in the sample as a whole. Where a structure was tested more than once in an assay, its records may differ in their call. Active and inactive are the calls of the source. Cut-off read from the data, not from the text of the source: active = growth inhibition above about 70%; inactive = the rest.
What was measured:
[1] = NCI Yeast Anticancer Drug Screen. Data for the rad50 strain (AID 155);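 note: 0% = growth of vehicle-only cultures of the same strain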; settings: S. cerevisiae rad50 strain growth inhibition, stronger effect = higher value
Summary of the method: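 DNA repair mutant yeast, compound exposure, growth read-out; inhibition is taken relative to vehicle.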

[2] = NCI Yeast Anticancer Drug Screen. Data for the mec2-1 strain (AID 157); settings: S. cerevisiae mec2-1 strain, stronger effect = higher value
Summary of the method: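 Using mec2-1 yeast: add compound, measure growth, express inhibition versus vehicle-treated cultures.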

[3] = NCI Yeast Anticancer Drug Screen. Data for the sgs1 mgt1 strain (AID 161);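 note: 0% = growth of cultures given vehicle only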; settings: S. cerevisiae sgs1 mgt1 strain, stronger effect = higher value
Summary of the method: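 Growth of a repair-deficient yeast mutant was monitored after compound treatment and expressed as inhibition relative to vehicle-treated cultures.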

[4] = NCI Yeast Anticancer Drug Screen. Data for the cln2 rad14 strain (AID 165);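 note: 0% = growth equal to vehicle treated cultures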; settings: S. cerevisiae cln2 rad14 strain, stronger effect = higher value
Summary of the method: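 Yeast strain cln2 rad14, bearing defects in cell cycle control and DNA repair, serves as the test system; values reflect growth inhibition compared with vehicle.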

[5] = NCI Yeast Anticancer Drug Screen. Data for the bub3 strain (AID 167); settings: S. cerevisiae bub3 mutant strain, stronger effect = higher value
Summary of the method: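 In this screen, a yeast mutant lacking normal mitotic checkpoint function is challenged with compound. Relative growth versus vehicle gives the inhibition value.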

[6] = NCI Yeast Anticancer Drug Screen. Data for the mlh1 rad18 strain (AID 175); settings: S. cerevisiae mlh1 rad18 strain growth inhibition, stronger effect = higher value
Summary of the method: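 Steps: expose repair-defective yeast to compound; measure growth; express inhibition against vehicle-treated controls.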

[7] = at 5.0 µM (retest, dose inferred, filed as 0.5)
[8] = at 50.0 µM (retest, dose inferred, filed as 5.0)

Compound | growth inhibition ([1]; at 50.0 µM) | growth inhibition ([2]; at 50.0 µM) | growth inhibition ([3]; at 50.0 µM) | growth inhibition ([4]; at 50.0 µM) | growth inhibition ([5]; at 50.0 µM) | growth inhibition ([6]; at 50.0 µM) | growth inhibition [1, 7] | growth inhibition [1, 8] | growth inhibition [2, 7] | growth inhibition [2, 8] | growth inhibition [4, 7] | growth inhibition [4, 8] | growth inhibition [5, 7] | growth inhibition [5, 8] | growth inhibition [6, 7] | growth inhibition [6, 8] | growth inhibition [3, 7] | growth inhibition [3, 8]
O=C(O)C1CC(O)CN1 (stereo not given) | 26.6% (inactive) and 12.2% (inactive) and -2.5% (inactive) | -9.75% (inactive) and 11.6% (inactive) and -22.9% (inactive) | 31.4% (inactive) and 15.3% (inactive) and 1.95% (inactive) | -4.7% (inactive) and 4.45% (inactive) and -18.1% (inactive) | 23.1% (inactive) and 13.8% (inactive) and 2.75% (inactive) | 30.6% (inactive) and 13.9% (inactive) and 1.9% (inactive) |  |  |  |  |  |  |  |  |  |  |  | 
Cc1cc(=O)[nH]c2ccc(Cc3ccc(N)cc3)cc12 | 6.25% (inactive) and 15.6% (inactive) | 1.7% (inactive) and 0.45% (inactive) |  | 13.2% (inactive) and 31.4% (inactive) | 19.1% (inactive) and -13.5% (inactive) | 11.8% (inactive) and -1% (inactive) | -3% (inactive) | 12% (inactive) | 9% (inactive) | 22% (inactive) | 0% (inactive) | -2% (inactive) | 3% (inactive) | 10% (inactive) | 21% (inactive) | 22% (inactive) |  | 
OCC(O)C(O)C(O)C(O)CO (stereo not given) (tested in a mixture with another compound) |  |  | 0.35% (inactive) [middle of 6 runs] |  |  | 13.2% (inactive) [middle of 6 runs] |  |  |  |  |  |  |  |  |  |  |  | 
O=[N+]([O-])c1cc2c(cc1S(=O)(=O)O)C1C(C3C2C2(Cl)C(Cl)=C(Cl)C3(Cl)C2(Cl)Cl)C2(Cl)C(Cl)=C(Cl)C1(Cl)C2(Cl)Cl (stereo not given) | 66.2% (inactive) | 69.9% (inactive) |  | 54.2% (inactive) | 71.2% (active) | 67.3% (inactive) | -3% (inactive) | 10% (inactive) | -10% (inactive) | 26% (inactive) | 34% (inactive) | 41% (inactive) | -1% (inactive) | 44% (inactive) | 8% (inactive) | 57% (inactive) |  | 
O=C(OC1COC(OC(=O)c2ccccc2)C(OC(=O)c2ccccc2)C1OC(=O)c1ccccc1)c1ccccc1 (stereo not given) | 20.4% (inactive) [middle of 4 runs] | -7.1% (inactive) [middle of 4 runs] | 9.5% (inactive) [middle of 4 runs] | -21.6% (inactive) [middle of 4 runs] |  | -4.1% (inactive) [middle of 4 runs] |  |  |  |  |  |  |  |  |  |  |  | 
Cc1cc(N)c(S)cc1C | 65.1% (inactive) and 25.8% (inactive) | 19.9% (inactive) and 24.2% (inactive) |  | -50% (inactive) and 30.4% (inactive) | 42.9% (inactive) and 75.5% (active) | 59.8% (inactive) and 77% (active) | 6% (inactive) and -2% (inactive) | 25% (inactive) and 28% (inactive) | -8% (inactive) and 0% (inactive) | 25% (inactive) and 31% (inactive) | -1% (inactive) and -7% (inactive) | 2% (inactive) and 7% (inactive) | -2% (inactive) and 1% (inactive) | 59% (inactive) and 47% (inactive) | 2% (inactive) and -2% (inactive) | 70% (active) and 40% (inactive) |  | 
CC(C)C(N)C(=O)NC(C(=O)NC(C(=O)O)C(C)C)C(C)C (stereo not given) | -1.6% (inactive) [middle of 6 runs] | 6.8% (inactive) [middle of 6 runs] | 3.35% (inactive) [middle of 6 runs] |  | 6.2% (inactive) [middle of 6 runs] |  |  |  |  |  |  |  |  |  |  |  |  | 
NCCCC(=O)O | -5.85% (inactive) [middle of 4 runs] |  |  | 6.95% (inactive) [middle of 4 runs] | -15.2% (inactive) [middle of 4 runs] |  |  |  |  |  |  |  |  |  |  |  |  | 
CCCCCCCCCCCCSC(=NC)NC | 99.5% (active) and 99.4% (active) | 99.7% (active) and 99.5% (active) |  | 96.2% (active) and 98% (active) | 99.5% (active) and 99% (active) | 99.1% (active) and 98.8% (active) | 65% (inactive) and 27% (inactive) | 99% (active) and 98% (active) | 48% (inactive) and 19% (inactive) | 100% (active) and 98% (active) | 4% (inactive) and -9% (inactive) | 99% (active) | 91% (active) and 46% (inactive) | 100% (active) | 27% (inactive) and 24% (inactive) | 99% (active) and 98% (active) |  | 
CCOC(=O)C(Cc1ccccc1[N+](=O)[O-])C(=O)OCC | 5.4% (inactive) |  | 28.6% (inactive) | 7.75% (inactive) | 44.6% (inactive) | 20.5% (inactive) | -5% (inactive) | -33% (inactive) |  |  | 17% (inactive) | 10% (inactive) | 30% (inactive) | 3% (inactive) | 0% (inactive) | -22% (inactive) | -21% (inactive) | 3% (inactive)
O=[N+]([O-])c1ccc(N/N=C/CC(O)(C(F)(F)F)C(F)(F)F)c([N+](=O)[O-])c1 | 88.6% (active) |  | 91.8% (active) | 88% (active) | 86.4% (active) | 89.9% (active) | 0% (inactive) | 98% (active) |  |  | 25% (inactive) | 98% (active) | 13% (inactive) | 98% (active) | 3% (inactive) | 98% (active) | -1% (inactive) | 97% (active)
COC1OC2COC(c3ccccc3)OC2C2OC12 (stereo not given) | -7.7% (inactive) [middle of 4 runs] | -2.5% (inactive) [middle of 4 runs] |  | 3.15% (inactive) [middle of 4 runs] | -4.2% (inactive) [middle of 4 runs] | -12.8% (inactive) [middle of 4 runs] |  |  |  |  |  |  |  |  |  |  |  | 
Cn1c2ccccc2c(=O)c2ccccc21 | -16.6% (inactive) and 82% (active) | -18.9% (inactive) and 13.4% (inactive) |  | -11.3% (inactive) and -35.4% (inactive) | 14.2% (inactive) and 3.6% (inactive) | -28.4% (inactive) and 31.8% (inactive) | 4% (inactive) | 38% (inactive) | 23% (inactive) | 9% (inactive) | -4% (inactive) | -2% (inactive) | -9% (inactive) | 1% (inactive) | -1% (inactive) | 20% (inactive) |  | 
O=C(COc1ccc(Cl)cc1Cl)Nc1cccc(C(F)(F)F)c1 | -4.5% (inactive) |  | 9.65% (inactive) | 41.9% (inactive) | 1% (inactive) | -0.4% (inactive) | -4% (inactive) | -3% (inactive) |  |  | -3% (inactive) | -13% (inactive) | 12% (inactive) | 0% (inactive) | 1% (inactive) | 10% (inactive) | -3% (inactive) | -2% (inactive)
